Compound activity from PubChem.
FMDV inh: blocks foot and mouth disease virus; FMDV antiviral cell-based qHTS; Potency, µM (highest dose often 57.9 µM), for inactives: top-dose activity change, negative = inhibition, usual class: inhibitors; AID 1159524; 410,000 compounds, 1.2% hits; calls by dose curve; tested in HEK293T cells; further: read-out not given here; potency means the concentration at half of the fitted maximal effect; on the % scale 0 is the no-effect control and ±100 the full control effect; nearly all actives have a fitted effect of over 45% in size
Shiga toxin inh: blocks Shiga toxin action in Vero cells; AID 2315; inhibition, % at 38.7 µM; 290,000 compounds, 9.2% hits; Vero cells, Shiga toxin protein synthesis inhibition reporter; in the data active means inhibition mostly above about 28%, no sharp cut-off; inactive means mostly below about 43%; further: 0% is about no effect
Sm TGR block: inhibitors of Schistosoma mansoni thioredoxin glutathione reductase | Q962Y6 | purified TGR, DTNB reduction, TNB absorbance 405 nm | Potency, µM (series often up to 114 µM), without a hit: at the top dose activity change, negative = inhibition, hits mostly inhibitors | 360,000 compounds, 3% hits | AID 485364; active means well fitted inhibition curve with a large enough effect; inconclusive means small, poorly fitted or top-dose-only effect; inactive means no such curve, though single readings can be large or run the other way; further: potency means the concentration at half of the fitted maximal effect; on the % scale 0 is the no-effect control and ±100 the full control effect; nearly all actives have a fitted effect of over 60% in size
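TGR 20 nM + NADPH 100 uM (dispensed conc.), cpd preinc 15 min RT; start with NADPH (500 uM addition) then DTNB (15 mM addition). Kinetic TNB absorbance, 405 nm filter. Four-parameter Hill fit across titration.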
CHX counter: affects cycloheximide protein synthesis inhibition readout, counter-screen; AID 2314; cell reporter, cycloheximide protein synthesis inhibition counterscreen; 300,000 compounds, 12% hits; max response, %; in the data active means max response mostly above about 13%, no sharp cut-off; inactive means mostly below about 14%; further: read at 38.3 µM for the half of the compounds with a filed dose; 0% is about no effect
* = called active by the depositor; ? = inconclusive; nt = no result given; + = active, no number. In the library only some 12% were active in any assay of this set; here they are far more common.

SMILES	FMDV inh	Shiga toxin inh	Sm TGR block	CHX counter
Cc1cc(SCC(=O)c2ccc(Cl)cc2)nc(=O)[nH]1	-3.5%	52.3*	-8.7%	43.2*
COc1cc(NC(=O)c2ccc(-n3cnc4cccnc43)cc2)cc(OC)c1	-14.2%	nt	3.2%	nt
CCN(CC)c1ccc(C=C2C(=O)OC(c3ccccc3)OC2=O)cc1 (stereo not drawn)	-9.9%	40.4	-27.1%	15.6
O=C(CCC1CCCCC1)Nc1ccccc1O	46.9%	106.7*	2.9%	38.6*
OC1(c2cccnc2)CCN(Cc2ccc3c(c2)CN(Cc2ccsc2)CCO3)CC1	-11.2%	nt	nt	nt
Cc1ccc(CNS(=O)(=O)c2ccc([N+](=O)[O-])cc2)cc1	-12.4%	nt	2.5%	2.6
O=C(C=Cc1ccco1)c1ccco1	72.0%	nt	nt	nt
O=C(NCc1ccccn1)C1(C(F)(F)F)C/C(=C\Cc2ccccc2)CCCO1 (stereo not drawn)	nt	2.5	nt	16.8
CC(C)(C)NC(=O)NC(=O)COc1ccccc1C#N	30.0%	+	1.1%	65.7*
O=C(Nc1ccc2nc(C3CC3)n(Cc3ccccc3)c(=O)c2c1)C1CC1	51.7%	31.4*	-8.4%	22.6*
CC(=O)Nc1cc2c(=O)n(Cc3ccccc3)c(C)nc2cc1N1CCOCC1	38.7%	35.6	6.31µM*	17.3*
Cc1cn2nc(N)c3ccccc3c2n1	-5.8%	28.9	-3.7%	18.9*
O=C(Nc1ccc(Cl)c(Cl)c1)N1CC=CCC1	18.3%	86.1*	0.0%	32.5*
CCCc1cc(C(=O)NNC(=S)NC2CCCCC2)cs1	15.1%	34.4	-22.8%	21.5*
C/C(=N\NC(=O)c1cccc(O)c1)c1cccc(NC(=O)c2ccc(F)cc2)c1	26.8%	68.3*	1.2%	40.9*
CCN1C(=O)/C(=C\N2CCCCCC2)SC1=S	2.6%	23.0	-2.3%	15.1*
CCOc1ccc(OCC(=O)NCCS(=O)(=O)N2CCN(c3cccc(Cl)c3)CC2)cc1	-13.1%	nt	6.5%	nt
O=C(/C=C/c1ccc(Br)cc1)c1ccc(NC(=O)c2ccco2)cc1	4.2%	14.5	-6.4%	27.1*
Cc1ccccc1OCC(=O)Nc1ccc2c(c1)Cc1ccccc1-2	20.7%	-10.1	3.2%	18.3
COc1ccccc1/C=N/NC(=O)CSc1ccc2ccccc2n1	-20.5%	69.6*	0.0%	25.4*
CN(C)S(=O)(=O)c1ccc(S(=O)(=O)N(CC(=O)Nc2ccccc2)Cc2ccco2)cc1	-17.5%	9.6	4.0%	2.6
CC1CCCCN1c1nnc(NC(=O)Nc2ccccc2F)s1 (stereo not drawn)	-12.1%	nt	-0.1%	nt
CN(C)c1ccc(NC(=O)CN2CCc3ccccc3C2)cc1	30.4%	92.3*	-7.3%	36.3*
Cc1ccc(NC(=O)C(=O)NCC2CCCO2)cc1 (stereo not drawn)	44.8%	101.4*	9.6%	57.6*
Cc1cccc(NC(=O)CCCCCn2c(=O)[nH]c3ccsc3c2=O)c1	45.0%	nt	-2.7%	nt
SMILES	FMDV inh	Shiga toxin inh	Sm TGR block	CHX counter
Cc1ccc(S(=O)(=O)CC(=O)c2ccc([N+](=O)[O-])cc2)cc1	18.7%	-3.7	?	5.3
CCCCOc1ccc(S(=O)(=O)N2CCN(c3ccccc3OCC)CC2)cc1	-16.8%	nt	2.7%	nt
CCC(C)n1c(=O)c2sccc2n2c(CCCC(=O)N3CCN(c4ccccc4)CC3)nnc12 (stereo not drawn)	-23.8%	nt	2.8%	nt
Cc1c(C(=O)NCc2ccc3c(c2)OCO3)cnn1-c1ncc2c(n1)-c1ccccc1CC2	47.0%	nt	nt	nt
O=C(O)c1ccc(NC(=S)NC(=O)c2cccnc2)cc1	-12.8%	29.4	35.5µM*	3.5
COc1ccccc1C1=NC(c2ccc(F)cc2)N=C1C (stereo not drawn)	14.9%	87.9*	-1.9%	28.1*
O=C1CC(/C=C/c2ccc(Cl)cc2)=Nc2ccccc2N1	4.8%	97.4*	7.1%	38.8*
Nc1ccccc1C(=O)OCC(=O)Nc1ccc(Br)cc1F	32.3%	93.4	4.2%	21.4*
O=C(Nc1ccc(Cl)cc1)C1CCCN(S(=O)(=O)c2ccc3[nH]c(=O)ccc3c2)C1 (stereo not drawn)	-28.4%	nt	2.2%	nt
Cc1cc(=O)[nH]c(N/N=C/c2ccccn2)n1	51.0%	-33.6	-1.8%	13.8*
CCOC(=O)c1c[nH]c2c3c(ccc2c1=O)CCCC3	15.5%	44.6	6.0%	22.0*
COc1ccc(O)c(CN2CCC3(CCC(CNC(=O)C4CCCO4)O3)CC2)c1 (stereo not drawn)	-8.2%	nt	nt	nt
Cc1ccc(CNC(=O)CSc2nc3ccsc3c(=O)n2-c2ccc(Br)cc2)cc1	?	nt	-4.9%	nt
COCCCN=C1NN=C(c2cc(C)n(Cc3ccco3)c2C)CS1	4.0%	127.1*	-6.0%	40.1*
O=C(CSc1nc2sc3c(c2c(=O)[nH]1)CCCC3)Nc1ccccc1F	0.0%	nt	-0.2%	nt
CSc1ccc(NC(=O)NCCN2CCc3ccccc3C2)cc1	0.0%	12.4	-24.3%	16.2*
Cc1nnsc1C(=O)Oc1ccc(Cl)cc1	3.0%	nt	-30.4%	nt
CCC1C(=O)NCCN1Cc1nc(-c2ccc(C)s2)oc1C (stereo not drawn)	3.8%	9.8	39.8µM*	-2.8
O=C(CCn1c(=O)c2cccn2c2cccnc21)NCc1cccc(Br)c1	-8.3%	nt	2.3%	nt
O=c1c2sccc2n(Cc2cc(=O)n3cc(Cl)ccc3n2)c(=O)n1-c1ccccc1	14.7%	nt	16.4%	nt
CC1(C(=O)OCC(=O)Nc2ccccc2)CC1(Cl)Cl (stereo not drawn)	32.6%	66.7*	2.2%	33.7*
Cn1cnnc1Sc1ccc(CN2CCOc3ccc(C4=Cc5ccccc5CC4)cc3C2)o1	20.2%	nt	nt	nt
O=C(C1CC1)N1CCN(c2nc3ccc(F)cc3s2)CC1	19.1%	nt	10.1%	nt
CCOc1ccc(-c2cc3nc(C4CCN(C(=O)OC(C)(C)C)CC4)c(C(=O)Nc4cccc(Cl)c4C)cn3n2)cc1	-27.8%	nt	-15.5%	nt
COc1ccc(S(=O)(=O)N2CCN(Cc3cccc([N+](=O)[O-])c3)CC2)cc1	-21.7%	nt	nt	nt
SMILES	FMDV inh	Shiga toxin inh	Sm TGR block	CHX counter
C/C(=N/NS(=O)(=O)c1ccc(Br)cc1)c1ccc(NC(=O)c2ccc(C)o2)cc1	75.9%	78.3*	24.8%	48.2*
CCc1cccc(C)c1NC(=O)Cn1ncc2c3ccccc3n(Cc3ccccc3)c2c1=O	-0.7%	nt	6.0%	nt
CC1CCCN(S(=O)(=O)c2cc3c4c(c2)CC(=O)N4CCC3)C1 (stereo not drawn)	-16.8%	nt	10.0%	nt
Cc1ccc(NC(=O)N2CCC(c3ccccc3)C2)cc1C (stereo not drawn)	-22.0%	100.7*	1.1%	52.6*
O=C(CCN1CCN(c2ccccc2)CC1)Nc1ccccc1F	11.8%	5.1	5.5%	-1.7
COc1ccccc1CCC(=O)Nc1nccs1	20.6%	32.1	-27.5%	13.6*
